# Screens: PubChem, several laboratories
# GALR2 antag = GALR2 antagonists in receptor-expressing cells, primary screen; Galanin receptor type 2 (Homo sapiens), O43603; antagonist mode; inhibition, % at 4 µM; hit rate 0.39% among 140,000; in the data active = inhibition above about 27%;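 also: cells stimulated with galanin 1-16 at roughly its EC80; 0% = agonist challenge control and 100% = basal control without agonist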
# S1P2 antag = human S1P2 receptor antagonists, primary screen, cell-based; cell-based S1P2 antagonist assay, inhibition at 5 uM; Sphingosine 1-phosphate receptor 2 (Homo sapiens), O95136; inhibition, % at 5 µM; hit rate 0.21% among 97,000; AID 736, 2007; in the data active = inhibition above about 45%;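 also: CRE beta-lactamase reporter cells expressing human S1P2 stimulated with S1P; 0% = agonist at EC80 alone and 100% = agonist plus reference antagonist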
# Target sequence (O95136 whole entry, looked up): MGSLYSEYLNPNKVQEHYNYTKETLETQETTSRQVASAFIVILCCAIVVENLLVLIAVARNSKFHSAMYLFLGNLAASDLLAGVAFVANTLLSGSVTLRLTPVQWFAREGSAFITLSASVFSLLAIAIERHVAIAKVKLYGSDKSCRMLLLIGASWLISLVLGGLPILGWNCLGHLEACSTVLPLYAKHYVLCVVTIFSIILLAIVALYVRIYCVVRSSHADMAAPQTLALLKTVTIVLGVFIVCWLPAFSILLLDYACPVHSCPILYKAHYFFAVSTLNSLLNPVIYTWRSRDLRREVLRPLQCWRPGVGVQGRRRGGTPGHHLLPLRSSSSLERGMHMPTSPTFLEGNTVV
# PTPN22 inh 2 = PTPN22 phosphatase inhibitors, primary screen, biochemical, DiFMUP fluorescence, 2 µM; Tyrosine-protein phosphatase non-receptor type 22 (Homo sapiens), Q9Y2R2; recombinant LYP catalytic domain; inhibition, % at 2 µM; hit rate 0.21% among 96,000;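 active = inhibition at 2 µM at or above a set limit, the screen mean plus 3 SD, cut at about 24% in these data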;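 also: 0% = DMSO with enzyme and 100% = enzyme fully blocked by orthovanadate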
# LYP act = LYP phosphatase activators, primary screen, biochemical, DiFMUP fluorescence, 2 µM | activation, % at 2 µM | Tyrosine-protein phosphatase non-receptor type 22 (Homo sapiens), Q9Y2R2 | AID 697, 2007 | recombinant LYP; 0 = plate median, 100 = signal doubled | hit rate 0.11% among 96,000;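 active = activation at 2 µM above a set limit, the mean plus 5 SD, cut at about 37% in these data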
# GALR2 ag = GALR2 receptor agonists, primary screen, cell-based | Galanin receptor type 2 (Homo sapiens), O43603 | hit rate 0.48% among 140,000 | activation, % (no concentration beside the values) | AID 803, 2007 | GALR2-expressing cells, agonist activation read-out; in the data active = activation above about 5%, passing the limit was not always enough;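 also: 0% = vehicle buffer wells and 100% = reference agonist at full effect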
# S1P2 agonist = S1P2 receptor agonists, primary screen, cell-based; activation, % at 4.5 µM; Sphingosine 1-phosphate receptor 2 (Homo sapiens), O95136; AID 729, 2007; S1P2-expressing cell line, agonist reporter read-out; hit rate 0.46% among 97,000; in the data active = activation above about 16%;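 also: 0% = vehicle low control and 100% = maximal reference agonist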
# Active calls of the source: *; · = not tested or not shown. A selection: hits, their analogues and other compounds. The true share with any hit is near 1.3%.
SMILES,GALR2 antag,S1P2 antag,PTPN22 inh 2,LYP act,GALR2 ag,S1P2 agonist
Nc1ccc(SC(F)(F)F)cc1C(=O)c1ccccc1,-0.9,0.1,-0.3,3.1,0.7,-6.4
CCOC(=O)[C@@H]1C(c2c(OC)cc(OC)cc2OC)=NO[C@@H]1C(=O)OCC,-10.6,·,·,·,-0.7,·
COC(CNC(=O)c1cc(Sc2nnc(C)s2)nc2ccccc12)OC,10.5,·,·,·,-1.2,·
Oc1c(C=Nc2cccnc2)sc2ccccc12,9.6,6.9,-2.8,1.0,-0.3,-1.9
Cc1cccc(-n2c(N)c(-c3nc4ccccc4n3C)c3nc4ccccc4nc32)c1,10.6,·,·,·,0.4,·
COc1ccccc1C(=O)N1CCN(c2ccccn2)CC1,4.8,5.2,4.8,-6.4,-1.9,-5.2
O=C(Cn1ncc(Cl)c(Cl)c1=O)c1ccc(Cl)cc1,22.3,43.1,-5.9,5.1,-1.2,-6.5
C=CCn1c(N)c(C(=O)Nc2ccc(C)c(C)c2)c2nc3ccccc3nc21,4.8,-35.5,-0.1,3.7,1.2,8.6
CC1CCc2c(sc(NC(=O)c3ccc(Cn4cc([N+](=O)[O-])cn4)o3)c2C#N)C1 (stereo not given),-16.2,6.6,25.4*,-22.2,-1.4,-4.8
O=C(CSc1nccn1-c1ncc(C(F)(F)F)cc1Cl)c1ccc(Cl)cc1,-2.6,20.8,-5.3,7.9,-1.5,-3.7
CCN(CC)C(=O)C(=O)c1cccn1-c1cccc(-n2cccc2C(=O)C(=O)N(CC)CC)c1C#N,-4.7,4.8,-3.7,5.4,-1.0,-3.5
COc1ccc(Cn2c(N)c(C#N)c3nc4ccccc4nc32)cc1OC,-9.3,-85.1,1.1,2.6,2.6,21.0*
Cc1cc(C(=O)CN2C(=O)c3ccccc3C2=O)c(C)n1Cc1cccs1,-6.5,-2.6,4.4,-1.4,-0.6,26.9*
COc1cc2c(C)nc(C)c(C#N)c2cc1OC,2.1,-37.0,-7.0,5.2,0.7,20.6*
Cc1cc(C)c(NC2=NS(=O)(=O)c3ccccc32)c(C)c1,1.6,-16.3,0.4,1.7,-1.6,-3.1
CC1CC(C)CN(S(=O)(=O)c2cccc(C(=O)OCCN3CCCC3=O)c2)C1 (stereo not given),3.1,4.1,2.0,-2.4,-1.1,-6.4
C=CCn1c(SCC(=O)Nc2nc(C)cs2)nnc1C(CO)NC(=O)c1ccccc1 (stereo not given),10.6,-1.2,3.3,-3.8,-1.8,-4.0
CCOC(=O)CC1=C(C(=O)OCC)C(c2cccnc2)C(C#N)=C(N)O1 (stereo not given),-9.2,-3.6,17.4,-15.5,-2.7,-2.0
Cc1ccc(C(=O)NNC(=O)CSc2nnc3c(n2)[nH]c2ccc(F)cc23)cc1,-3.1,20.8,29.6*,-27.5,-1.4,-5.1
Cc1cccn2c(=O)c(/C=C(\C#N)C(=O)NC3CCS(=O)(=O)C3)c(N3CCC(C(N)=O)CC3)nc12 (stereo not given),-4.0,·,·,·,6.3*,·
CCn1cc(/C=N\NC(=O)Cc2ccc([N+](=O)[O-])cc2)c(C)n1,1.7,·,·,·,-0.6,·
COc1ccc2nc(SCc3nc(N)nc(Nc4ccccc4)n3)[nH]c2c1,1.1,0.0,8.5,-11.3,0.4,16.8*
CC1CCN(c2ccc(C(=O)O)cc2NS(=O)(=O)c2ccc(Br)cc2)CC1,-6.6,·,·,·,-0.7,·
CCOC(=O)c1c2ccc(OCC(=O)N/N=C/c3ccc(C)cc3)cc2n2ccccc12,-19.4,-3.8,24.2*,-21.7,0.6,-6.3
Cc1cccc(C(=O)NC2CC3CCCC(C2)N3C(=O)NC2CCCCC2)c1 (stereo not given),6.0,-7.8,1.4,-0.8,-2.4,66.1*
SMILES,GALR2 antag,S1P2 antag,PTPN22 inh 2,LYP act,GALR2 ag,S1P2 agonist
COc1ccc(OC)c(NC(=O)c2cn(C)c(=O)c3cc(OC)c(OC)cc23)c1,-1.2,-62.0,-10.4,14.4,0.1,33.0*
Cc1noc(C)c1COC(=O)[C@H](C)NS(=O)(=O)c1ccc(Cl)c(Cl)c1,-7.6,-13.6,10.4,-7.4,14.2*,-3.2
C=CCn1c(N)c(C(=O)Nc2cccc(C)c2)c2nc3ccccc3nc21,-6.6,-49.7,-1.8,7.4,14.5*,51.8*
CCNS(=O)(=O)c1ccc2nc(NC(=O)/C=C/c3cc(OC)c(OC)c(OC)c3)sc2c1,9.4,·,·,·,1.9,·
Cc1ccc(Nc2nc3ccccc3nc2-n2nc(C)cc2C)cc1,-4.1,9.6,3.6,-3.6,2.3,20.1*
Cc1ccccc1C(=O)N1CCC(C(=O)Nc2ccc3c(c2)OCCO3)CC1,5.4,1.3,-2.2,3.8,0.1,-0.1
O=C(NNC(=O)c1ccc2ccccc2c1O)c1ccccc1Cl,0.4,4.1,24.3*,-20.1,-2.7,-6.4
COc1ccccc1C1CN(c2ccccc2)N=C1c1cccs1 (stereo not given),-2.0,-32.4,1.8,-1.9,60.8*,33.4*
CCOc1cccc(OCCCCn2ccnc2)c1,2.0,9.2,4.4,-5.7,-1.2,82.8*
O=C(NC1CCCC1)C(c1ccsc1)N(CCc1ccccc1)C(=O)Cc1cccs1 (stereo not given),3.9,·,·,·,6.0*,·
Cc1cc2ccccc2n1CCNC(=O)Cc1cccc2ccccc12,4.9,16.7,-4.4,1.4,-2.6,-5.1
COc1ccc2c(CSc3nc4nc(C)cc(C)n4n3)cc(=O)oc2c1,-24.1,-25.3,5.0,-6.3,1.0,17.2*
O=C(NC1CCCCCC1)c1ccc(CN2CCOCC2)cc1,-2.0,-2.9,1.6,0.9,-2.0,-6.3
COc1cc(-c2nc3n(n2)C(c2cccc(OC)c2OC)C2=C(CCCC2=O)N3)cc(OC)c1OC (stereo not given),-3.0,-37.7,-5.2,3.5,-0.2,27.1*
COc1ccccc1Nc1nc(-c2cccs2)cs1,17.0,20.5,-6.8,8.0,-1.8,-4.5
C=CS(=O)(=O)c1ccc(Oc2ccc(S(=O)(=O)C=C)cc2)cc1,91.0*,·,·,·,-3.1,·
CCOC(=O)C1=C(C)N(c2ccc(Cl)cc2)C(=O)NC1c1cccc([N+](=O)[O-])c1 (stereo not given),-2.6,·,·,·,-1.1,·
Cc1nn(-c2ccccc2)c2c1C(c1ccc([N+](=O)[O-])cc1)N1C(=N2)C(=O)Nc2ccccc21 (stereo not given),4.4,·,·,·,-0.3,·
Cc1cc2c(=O)n(CC(=O)N3CCN(c4ccc(F)cc4)CC3)cnc2s1,-11.6,15.6,2.2,-4.5,-0.4,31.1*
CCn1cc(C(=O)Nc2ccc(OC)c(OC)c2)c2cc(OC)c(OC)cc2c1=O,-8.2,-33.9,-2.9,3.2,-0.3,22.1*
O=C(COc1ncnc2c(Cl)cc(Cl)cc12)Nc1cc([N+](=O)[O-])ccc1Cl,-3.9,·,·,·,0.2,·
COc1ccc(OC)c(NC(=O)c2cnc3ccccn3c2=O)c1,2.7,-4.8,1.5,1.6,-1.2,-0.6
